Consider 52 compounds from PubChem BioAssay AID624040 (The Scripps Research Institute Molecular Screening Center, 2012).

SMILES strings stand for the structures. Several values for one entry are separate records, joined by “and”; a condition that tells them apart may be missing. Equal values may be shown once. The campaign covered roughly 360,000 compounds. About 2,100 (0.58%) were called active. The sample holds actives, similar compounds and a random draw of the others, so the mix is not that of the screen. A number with no mark means an inactive call.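 The calls were made as follows: active = inhibition above a per-plate cutoff, the mean of that plate's test compounds plus 3 SD (cut at about 27% in these data); inactive = the rest.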

In this experiment the target is Muscarinic acetylcholine receptor M5 (Homo sapiens) (UniProt P08912). The experiment is described as follows: human M5 muscarinic receptor antagonists, primary screen, CHO cells, Fluo-8 calcium fluorescence (AID 624040).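 Also: 0% = acetylcholine EC80 with DMSO and 100% = DMSO without agonist.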 The conditions noted are these: CHO-hM5 cells, ACh EC80, at 3 µM, active compounds read high.
Sequence of Muscarinic acetylcholine receptor M5 (Homo sapiens) (P08912 whole entry, looked up): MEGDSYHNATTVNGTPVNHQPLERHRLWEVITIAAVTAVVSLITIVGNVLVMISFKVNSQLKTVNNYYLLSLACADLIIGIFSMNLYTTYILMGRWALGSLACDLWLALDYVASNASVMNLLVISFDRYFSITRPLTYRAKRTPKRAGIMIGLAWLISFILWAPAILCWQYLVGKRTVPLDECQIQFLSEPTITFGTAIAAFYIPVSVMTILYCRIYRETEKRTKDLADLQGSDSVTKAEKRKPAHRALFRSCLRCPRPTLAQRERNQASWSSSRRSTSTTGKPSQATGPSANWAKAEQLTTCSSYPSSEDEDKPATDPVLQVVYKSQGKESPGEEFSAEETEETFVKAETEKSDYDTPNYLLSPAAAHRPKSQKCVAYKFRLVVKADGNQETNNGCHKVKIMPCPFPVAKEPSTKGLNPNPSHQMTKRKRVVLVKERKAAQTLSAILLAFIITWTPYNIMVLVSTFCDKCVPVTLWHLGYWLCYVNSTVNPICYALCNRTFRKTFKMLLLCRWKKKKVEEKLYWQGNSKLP
Consider `Cc1ccc(C(=O)C[n+]2cc(-c3ccccc3)n3c2CCCCC3)cc1`, for which the inhibition (as a rule, the change of the read-out against control, counted positive when it falls) is 4.95% and 0.73%.

In the case of `Cc1cc2oc(=O)cc(CN3CCN(S(=O)(=O)c4cccs4)CC3)c2cc1C(C)C`, the inhibition is 6.3%.

In the case of `CC(C)(C)S(=O)(=O)N1Cc2cc(CO)cc(CCO)c2[C@H]1CCO`, the inhibition is -3.33%.

On to `O=C(OCc1nnc(-c2ccccc2)o1)c1ccc2c(c1)C(=O)N(CCc1ccccc1)C2=O`, for which the inhibition is 5.45%.

Turning to `CC1CC(NC(=O)/C(C#N)=C/c2ccc[nH]2)CC(C)(C)C1` (configuration not stated), the inhibition is 1.56%.

Consider `O=[N+]([O-])c1ccc(N2CCN(c3ccc(F)cc3)CC2)cn1`, for which the inhibition is 8.5%.

On to `CC(=O)Nc1ccc(NC(=O)C(C)OC(=O)C2CC(=O)N(CCc3ccccc3)C2)cc1` (configuration not stated), for which the inhibition was 7.46%.

Regarding `Cc1ccc(S(=O)(=O)N2CCC(C(=O)N3CCCCCCC3)CC2)cc1`, the inhibition is 1.57%.

For `CCOc1ccc(N2C(=O)CC(N(CCc3ccc(OC)c(OC)c3)C(=S)Nc3ccccc3)C2=O)cc1` (configuration not stated), the inhibition is 30.8% (active).

For `COc1ccccc1C(CNC(=O)c1cccc(NS(=O)(=O)c2ccc(Br)cc2)c1)N(C)C` (configuration not stated), the inhibition is 93.8% (active).

Turning to `O=S(=O)(Nc1ccc(O)c2ccccc12)c1ccc(OC(F)(F)F)cc1`, the inhibition is 7.68%.

For the compound `COc1ccc(-c2[nH]ncc2CN(C)Cc2cccnc2)c(F)c1`, the inhibition is -5.23%.

Consider `CCCNC(=O)NCc1ccc(N2CCCC2=O)cc1`, for which the inhibition was -1.94%.

On to `CN1CCN(C(=O)N2c3ccccc3CCc3ccccc32)CC1`, for which the inhibition is 98.8% (active).

In the case of `CC(C)c1ccc(C=NNc2ccc([N+](=O)[O-])cn2)cc1`, the inhibition is 27.5% (active).

For the compound `COc1cccc(C(O)c2nc(-c3ccc(C)c(C)c3)cs2)c1` (configuration not stated), the inhibition is 2.71%.

Consider `CCCCN(C)Cc1c(C)[nH]c2ccc(Cl)cc2c1=O`, for which the inhibition is -2.11%.

As for `CN(C(=O)CN1CCN(c2cc(-c3ccc(OCc4ccccc4)cc3)ncn2)CC1)c1ccccc1`, the inhibition is 27.1% (active).

As for `OC[C@@H]1CN(Cc2ccc3c(c2)OCO3)C[C@H](n2cnc3c(NCc4ccco4)ncnc32)O1`, the inhibition was -1.64%.

Take `c1cc(-n2cnnn2)ccc1NC1=NCCC1`: the inhibition is -8.17%.

For `CCC(C)(C)NC(=O)CN(C(=O)CCC(=O)Nc1cc(C)ccn1)c1ccc2c(c1)OCCO2`, the inhibition is -0.46%.

On to `CCOC(=O)N1CCC(NC(=O)Cn2cc3c(n2)CCCCC3)CC1`, for which the inhibition is 0.05%.

On to `CCCc1cc(C(=O)N2CCCC(CO)(CCCc3ccccc3)C2)n(C)n1` (configuration not stated), for which the inhibition is 17%.

Consider `CC(Sc1nnc(CNC(=O)c2ccccc2F)n1C)C(=O)Nc1nccs1` (configuration not stated), for which the inhibition was 5.11%.

Turning to `CC(C)C(=O)N1CCN(CCN=CC2=C(O)CC(c3ccco3)CC2=O)CC1` (configuration not stated), the inhibition is -10.8% and 8.17%.

`Cc1ccc(NC(=O)CN(C)CC(=O)Nc2cccc(F)c2)cc1[N+](=O)[O-]`: the inhibition was 35.5% (active).

On to `CCOc1ccc(-n2c(N)c(C(=O)NCC3CCCO3)sc2=S)cc1` (configuration not stated), for which the inhibition was 3.05%.

As to `O=c1[nH]c2ccccc2n1C1CCN(CCOc2ccccc2)CC1`, the inhibition is 8.05%.

With `CCN1CCN(c2ccc([N+](=O)[O-])cc2C(=O)c2ccc(Cl)cc2)CC1`, the inhibition was 78.8% (active).

`CC(NC(=O)c1ccc(Cl)cc1)C(=O)N1CCCCC1` (configuration not stated): the inhibition is -2.56%.

Consider `CCN(CC)CCC(c1ccc2c(c1)OCO2)c1c(OC)cc(OC)c2c(-c3ccccc3)cc(=O)oc12` (configuration not stated), for which the inhibition was 7.48%.

For `COc1ccc(NC(=O)CN2C(=O)CSc3ccc(S(=O)(=O)N4CCC(C)CC4)cc32)cc1`, the inhibition is -4.66%.

On to `COc1ccc(NC(=O)COC(=O)c2ccc(NS(=O)(=O)/C=C/c3ccccc3)cc2)cc1`, for which the inhibition is 14.2%.

For the compound `COc1cccc(N(CC(=O)NCc2ccccc2)C(=O)CCC(=O)Nc2nccs2)c1`, the inhibition is 9.51%.

As for `CCC1CCC/C1=N\NC(=O)c1ccc(Cl)cc1` (configuration not stated), the inhibition was 27.5% (active).

On to `COc1ccc(OC)c(C2N(c3ccccn3)C(=O)C3CCCN32)c1` (configuration not stated), for which the inhibition is 2.53%.

Take `CCC(=O)N1CCN=C1SCc1ccc(F)cc1`: the inhibition was 5.93%.

Regarding `O=C(NC1=CC(=O)c2ccccc2C1=O)c1ccccc1`, the inhibition is 36.2% (active).

With `COC(=O)CN(C(=S)Nc1ccc(Cl)cc1)C1CC(=O)N(c2ccc(OC)cc2)C1=O` (configuration not stated), the inhibition was 11.6%.

`COc1ccc(S(=O)(=O)NCCCCOc2ccc(Cl)cc2)cc1`: the inhibition was 32.2% (active).

`C[C@H](NS(=O)(=O)c1ccc(Cl)cc1)C(=O)OCC(=O)N1CCOCC1`: the inhibition was 14.1%.

Turning to `CCN1CCN(C(=O)Cn2nc(C)n3c(cc4c(OC)cccc43)c2=O)CC1`, the inhibition is 2.41%.

For the compound `O=C(c1ccc(N2CCCC2=O)cc1)N1CCN(c2ccc(C(F)(F)F)cc2[N+](=O)[O-])CC1`, the inhibition is 29.3% (active).

For `Cc1cccc(N(Cc2ccccc2)C(=O)c2cc(S(=O)(=O)N3CCOCC3)ccc2F)c1`, the inhibition was 1.23%.

`COc1ccc(CN2CC(C(=O)NC3CCCCC3)CC2=O)cc1` (configuration not stated): the inhibition was -0.55%.

As for `CCC(C)(C)NC(=O)c1cc([N+](=O)[O-])ccc1N1CCCCC1`, the inhibition is 6.53%.

Consider `CCN1CCC(O)(/C=C/c2ccc(C)cc2)C(C(=O)/C=C/c2ccc(C)cc2)C1` (configuration not stated), for which the inhibition is 5.72%.

Turning to `COc1cccc(CNC(=O)CCC2CCCN(C(=O)c3ccc(F)c(Cl)c3)C2)c1` (configuration not stated), the inhibition was -0.63%.

Consider `OC(COc1ccc2ccccc2c1)Cn1cncn1` (configuration not stated), for which the inhibition is -0.83%.

For `Cc1ccc(S(=O)(=O)NCCC(=O)NC2CCN(Cc3ccccc3)CC2)cc1`, the inhibition was 6.57%.

`CC(C)S(=O)(=O)c1csc(NC(=O)Nc2ccc(Cl)cc2)c1Cl`: the inhibition is 37.3% (active).

For the compound `CC1C(=O)NC(=O)C1c1ccccc1` (configuration not stated), the inhibition is 5.64%.
